Assay results as given in PubChem BioAssay.
Active and inactive are the calls of the source. Unless noted, no rule for the calls is given here.

Assays:
[1] = test system: Wnt5a (protein binding on small-molecule microarray); assay: Wnt5a binders on small-molecule microarray, primary screen, biophysical, 635/667 nm fluorescence (AID 1142); conditions: 635 nm fluorescence, higher = more signal;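 also: fluorescence read at 667 nm with signal to noise per printed feature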
[2] = cell viability in Huh7 cells, primary screen, cytotoxicity control for HCV replication inhibitor project, CellTiter-Glo luminescence, basal, 48 h (AID 1143); conditions: Huh7 HCV replicon, higher = more signal, called active from +8 up or from −8 down;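 also: Huh7 hepatoma cells carrying a hepatitis C replication reporter with no stimulus; test concentration not given here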
[3] = P. aeruginosa biofilm formation inhibitors, primary screen, PAO1 strain, BacTiter-Glo luminescence, LB-PBS (AID 1144); conditions: 12 h, higher = more signal
[4] = CREB reporter modulators without forskolin, primary screen, cell-based, PC12, CRE-LacZ reporter, unstimulated (AID 1145); conditions: no forskolin, luminescence, 4.5 h, higher = more signal, called active from +8 up or from −8 down
[5] = CREB reporter modulators under forskolin, primary screen, cell-based, PC12, CRE-LacZ reporter, forskolin-stimulated (AID 1146); conditions: luminescence, 4.5 h, higher = more signal, called active from +8 up or from −8 down;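 also: PC12 cells with 6xCRE LacZ reporter stimulated by forskolin 10 µM; beta-galactosidase reporter signal reflecting CREB driven transcription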
[6] = biological target: Streptavidin (Streptomyces avidinii) (UniProt P22629); assay: streptavidin binders on small-molecule microarray, primary screen, artefact control for SMM compound annotation, biophysical, 635/667 nm fluorescence (AID 1147); conditions: streptavidin binding, higher = more signal;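 also: signal reflects streptavidin binding to arrayed compounds as a control protein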
[7] = small-molecule binders of probe aInhba, primary screen, biochemical, small-molecule microarray, 635/667 nm fluorescence (AID 1148); conditions: higher = more signal;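 also: score merges 667nm spot fluorescence with signal-to-noise for antibody binding to printed compounds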
[8] = biological target: Torsin-1A (Homo sapiens) (UniProt O14656); assay: torsin A binders from cell lysate, primary screen, small-molecule microarray, wild-type, 635/667 nm (AID 1149); conditions: COS7 hTOR1A-WT lysate, 635 nm fluorescence, higher = more signal
[9] = biological target: Torsin-1A (Homo sapiens) (UniProt O14656); assay: small-molecule binders of mutant TOR1A in lysate, primary screen, cell lysate, small-molecule microarray, COS7 lysate, 635/667 nm fluorescence (AID 1150); conditions: COS7 hTOR1A mutant lysate, 635 nm fluorescence, higher = more signal;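 also: score pools 667 nm emission and signal to noise measuring lysate protein binding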
[10] = test system: Sonic hedgehog protein (Shh); assay: small-molecule binders of Shh protein, primary screen, biochemical, small-molecule microarray, 635/667 nm fluorescence (AID 1151); conditions: small-molecule microarray binding, 635 nm fluorescence; higher = more signal;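 also: Shh protein binding to compounds spotted on small-molecule microarray slides; score combines spot fluorescence intensity with signal-to-noise across triplicate slides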
[11] = E. coli DRC41 culture turbidity changes, primary screen, E. coli filamentation inducer project, strain DRC41, OD650, 48 h (AID 1152);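 also: E. coli MC1000 strain DRC41 lacking acrAB efflux pump and sulA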; conditions: E. coli DRC41 (acrAB sulA), higher = more signal, called active from +8 up or from −8 down
[12] = small-molecule binders of probe aLefty1, primary screen, biochemical, small-molecule microarray, 635/667 nm fluorescence (AID 1153); conditions: higher = more signal;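 also: score merges spot fluorescence with signal-to-noise ratio from the scanned slide images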
[13] = PSAC antagonists in infected red cells, primary screen, cell-based, P. falciparum Indochina, OD700, 1 h (AID 1154); conditions: P. falciparum Indochina infected RBC osmotic lysis, higher = more signal, called active from +8 up or from −8 down
[14] = PSAC antagonists in infected red cells, primary screen, cell-based, P. falciparum Indochina, OD700, 2 h (AID 1155);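 also: lysis reports solute entry through the parasite surface anion channel PSAC; channel blockers reduce lysis of infected cells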; conditions: P. falciparum Indochina infected erythrocytes, osmotic lysis OD700; higher = more signal, called active from +8 up or from −8 down
[15] = osmotic lysis modulators in infected erythrocytes, primary screen, PSAC antagonist project, cell-based, P. falciparum Indochina, OD700, 3 h (AID 1156); conditions: higher = more signal, called active from +8 up or from −8 down
[16] = PSAC antagonists in infected red cells, primary screen, cell-based, P. falciparum Indochina, OD700, 18 h (AID 1157); conditions: P. falciparum Indochina infected erythrocytes, osmotic lysis OD700, 18 h; higher = more signal, called active from +8 up or from −8 down
[17] = modulators of S6 phosphorylation in cells, primary screen, cell-based, A549, cytoblot, luminescence, serum-stimulated (AID 1158); conditions: A549 phospho-S6 cytoblot, 5 h, higher = more signal;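 also: serum-stimulated A549 lung adenocarcinoma cells; signal is phosphorylated S6 detected by cytoblot immunostaining with HRP secondary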
[18] = biological target: NADPH oxidase 2 (Homo sapiens) (UniProt P04839); assay: NOX2-dependent H2O2 signal modulators, primary screen, NOX inhibitor project, cell-based, HEK293-NOX2, PMA-stimulated, Amplex Red fluorescence (AID 1159); conditions: 45 min, higher = more signal, called active from +8 up or from −8 down; also: test concentration not given here
[19] = biological target: NADPH oxidase 4 (Homo sapiens) (UniProt Q9NPH5); assay: NOX4-dependent H2O2 signal modulators, primary screen, NOX inhibitor project, cell-based, HEK293-NOX4, tetracycline-induced, Amplex Red fluorescence (AID 1160); conditions: 45 min, higher = more signal, called active from +8 up or from −8 down
[20] = biological target: NADPH oxidase 5 (Homo sapiens) (UniProt Q96PH1); assay: NOX5-dependent H2O2 signal modulators, primary screen, NOX inhibitor project, cell-based, HEK293-NOX5, Amplex Red fluorescence (AID 1161); conditions: HEK293-NOX5, ionomycin, 45 min, higher = more signal
Chain of NADPH oxidase 5 (Homo sapiens) (Q96PH1 whole entry, looked up): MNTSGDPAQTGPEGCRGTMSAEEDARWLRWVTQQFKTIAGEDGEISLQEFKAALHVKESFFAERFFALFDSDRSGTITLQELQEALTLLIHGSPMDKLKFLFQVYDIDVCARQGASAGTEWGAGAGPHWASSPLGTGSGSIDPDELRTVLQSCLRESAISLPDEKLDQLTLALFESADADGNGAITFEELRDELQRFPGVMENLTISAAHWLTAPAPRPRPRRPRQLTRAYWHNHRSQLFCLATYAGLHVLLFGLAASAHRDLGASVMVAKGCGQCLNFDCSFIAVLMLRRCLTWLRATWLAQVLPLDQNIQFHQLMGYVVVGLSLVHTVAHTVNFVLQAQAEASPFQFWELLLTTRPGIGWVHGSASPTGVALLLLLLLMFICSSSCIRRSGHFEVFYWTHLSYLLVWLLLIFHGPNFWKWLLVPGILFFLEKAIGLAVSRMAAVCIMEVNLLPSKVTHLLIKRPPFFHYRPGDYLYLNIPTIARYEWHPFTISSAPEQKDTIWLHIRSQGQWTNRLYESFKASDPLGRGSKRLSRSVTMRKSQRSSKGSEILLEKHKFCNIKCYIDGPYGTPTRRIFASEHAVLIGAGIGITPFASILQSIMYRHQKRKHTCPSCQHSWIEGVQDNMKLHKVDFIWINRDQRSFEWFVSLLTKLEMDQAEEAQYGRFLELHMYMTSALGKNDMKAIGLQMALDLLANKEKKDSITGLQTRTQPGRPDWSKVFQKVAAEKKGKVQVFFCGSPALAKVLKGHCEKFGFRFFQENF

Chain of NADPH oxidase 2 (Homo sapiens) (P04839 whole entry, looked up): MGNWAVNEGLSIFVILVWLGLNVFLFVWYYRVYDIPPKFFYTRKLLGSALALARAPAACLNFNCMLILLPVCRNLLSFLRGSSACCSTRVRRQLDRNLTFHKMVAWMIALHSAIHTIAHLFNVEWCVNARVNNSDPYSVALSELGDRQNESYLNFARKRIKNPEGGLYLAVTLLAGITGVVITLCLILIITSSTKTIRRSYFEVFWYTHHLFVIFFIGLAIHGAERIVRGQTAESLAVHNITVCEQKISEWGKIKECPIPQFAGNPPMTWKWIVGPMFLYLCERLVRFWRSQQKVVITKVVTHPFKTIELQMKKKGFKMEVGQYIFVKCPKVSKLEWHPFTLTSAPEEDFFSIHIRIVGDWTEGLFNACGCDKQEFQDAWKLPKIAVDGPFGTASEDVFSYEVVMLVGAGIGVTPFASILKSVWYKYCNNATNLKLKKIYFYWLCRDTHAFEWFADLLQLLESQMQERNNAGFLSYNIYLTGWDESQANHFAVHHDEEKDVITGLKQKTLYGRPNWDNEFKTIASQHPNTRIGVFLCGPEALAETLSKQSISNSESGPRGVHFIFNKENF
Chain of Torsin-1A (Homo sapiens) (O14656 whole entry, looked up): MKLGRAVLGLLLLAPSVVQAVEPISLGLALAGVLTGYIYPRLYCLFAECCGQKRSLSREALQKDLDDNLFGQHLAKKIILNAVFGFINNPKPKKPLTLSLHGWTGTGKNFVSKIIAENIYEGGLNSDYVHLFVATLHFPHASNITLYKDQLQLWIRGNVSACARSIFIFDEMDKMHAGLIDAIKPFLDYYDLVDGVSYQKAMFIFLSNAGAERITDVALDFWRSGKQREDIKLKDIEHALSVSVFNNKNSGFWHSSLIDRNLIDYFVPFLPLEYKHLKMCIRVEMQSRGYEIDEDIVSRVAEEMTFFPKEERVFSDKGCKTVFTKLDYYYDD
Chain of NADPH oxidase 4 (Homo sapiens) (Q9NPH5 whole entry, looked up): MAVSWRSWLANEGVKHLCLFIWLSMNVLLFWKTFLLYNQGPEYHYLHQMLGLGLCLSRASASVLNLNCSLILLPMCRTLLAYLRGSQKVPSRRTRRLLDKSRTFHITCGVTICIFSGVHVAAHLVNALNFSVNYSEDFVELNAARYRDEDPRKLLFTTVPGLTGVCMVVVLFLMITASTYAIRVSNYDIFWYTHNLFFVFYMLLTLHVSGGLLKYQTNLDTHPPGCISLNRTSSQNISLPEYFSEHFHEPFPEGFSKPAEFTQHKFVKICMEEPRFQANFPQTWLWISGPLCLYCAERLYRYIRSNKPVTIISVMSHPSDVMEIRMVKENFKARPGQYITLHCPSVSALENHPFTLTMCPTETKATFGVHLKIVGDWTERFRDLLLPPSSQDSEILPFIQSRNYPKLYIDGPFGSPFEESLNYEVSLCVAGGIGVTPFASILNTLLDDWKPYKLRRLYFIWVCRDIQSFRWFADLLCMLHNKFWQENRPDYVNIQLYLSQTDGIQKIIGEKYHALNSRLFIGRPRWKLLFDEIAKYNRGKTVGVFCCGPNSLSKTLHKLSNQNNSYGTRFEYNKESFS
Chain of Streptavidin (Streptomyces avidinii) (P22629 whole entry, looked up): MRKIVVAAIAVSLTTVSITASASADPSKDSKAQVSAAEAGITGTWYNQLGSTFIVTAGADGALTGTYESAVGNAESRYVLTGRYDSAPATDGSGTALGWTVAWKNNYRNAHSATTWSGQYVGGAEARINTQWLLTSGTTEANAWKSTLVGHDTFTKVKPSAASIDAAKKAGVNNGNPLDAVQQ

Row | Structure (SMILES) | composite z-score [1] | z-score [2] | z-score [3] | z-score [4] | z-score [5] | composite z-score [6] | composite z-score [7] | composite z-score [8] | composite z-score [9] | composite z-score [10] | z-score [11] | composite z-score [12] | z-score [13] | z-score [14] | z-score [15] | z-score [16] | z-score [17] | z-score [18] | z-score [19] | z-score [20]
1 | COC(=O)C(CC#Cc1ccc2c(c1)[C@]1(C(=O)N2)[C@H](C(=O)N2CCc3cc(OC)c(OC)cc3C2)[C@H]2C(=O)O[C@H](c3ccccc3)[C@H](c3ccccc3)N2[C@@H]1c1ccc(O)cc1)C(=O)OC | 0.746 | -3.3 (inactive) | -1.21 (inactive) | 0.0384 (inactive) | -1.12 (inactive) | 0.112 | 0.263 | 0.644 | 0.694 | 1.87 | 1.58 (inactive) | -0.321 | 6.21 (inactive) | 1.93 (inactive) | 1.93 (inactive) | 0.958 (inactive) | 0.125 | -0.0647 (inactive) | -1.83 (inactive) | 0.121
2 | C=C[C@H](C)[C@H](OC(=O)Nc1ccc(SC)cc1)c1ccc(O)c2ccccc12 | 0.081 | -4.25 (inactive) | -0.0275 (inactive) | 0.0172 (inactive) | 4.5 (inactive) | -0.635 | -0.154 | -0.252 | -0.0104 | 0.73 | -1.61 (inactive) | -1.01 | 28.9 (active) | 10.2 (active) | 2.13 (inactive) | 0.867 (inactive) | 0.451 | -5.46 (inactive) | -0.825 (inactive) | 1.76
3 | COCCOC(=O)N1C(=O)[C@@]2(c3cc(C#CCC(C(=O)OC)C(=O)OC)ccc31)[C@H](C(=O)N1CCCCCCC1)[C@H]1C(=O)O[C@H](c3ccccc3)[C@H](c3ccccc3)N1[C@@H]2c1ccc(O)cc1 | 0.735 | -4.08 (inactive) | -0.754 (inactive) | -0.882 (inactive) | -0.807 (inactive) | 1.22 | 1.22 | 1.41 | 1.41 | 1.62 | 0.683 (inactive) | 2.46 | 0.915 (inactive) | 0.444 (inactive) | 0.678 (inactive) | 0.336 (inactive) | -0.0955 | 1.32 (inactive) | -0.378 (inactive) | 1.01
4 | O=C1N(CCS(=O)(=O)c2ccccc2)c2ccccc2[C@H]2OC(c3ccc(OCCCO)cc3)=N[C@@]12CCS(=O)(=O)c1ccccc1 | 1.52 | -1.61 (inactive) | 1 (inactive) | 3.35 (inactive) | -0.168 (inactive) | 0.842 | 1.08 | 0.766 | 1.03 | 1.66 | 0.401 (inactive) | 0.582 | 28.2 (active) | 26.3 (active) | 3.35 (inactive) | 4.36 (inactive) | -0.357 | 1.76 (inactive) | 0.492 (inactive) | 1.46
5 | O=C1c2ccccc2[C@](Cc2ccccc2I)(C(=O)NCC(F)(F)F)[C@H](c2ccc(CO)cc2)N1Cc1ccccc1 | -0.134 | -0.396 (inactive) | 0.144 (inactive) | 0.272 (inactive) | 2.76 (inactive) | 1 | 0.098 | -0.661 | 0.341 | 0.46 | 0.131 (inactive) | -0.229 | 2.39 (inactive) | 0.111 (inactive) | 0.369 (inactive) | 0.278 (inactive) | -0.261 | 0.738 (inactive) | -0.16 (inactive) | 1.14
6 | CCCC=C(CCC)[C@@H](NS(=O)(=O)c1cccc2cccnc12)c1ccc(C(=O)OC)cc1 | 3.01 | -0.0811 (inactive) | -0.124 (inactive) | -1.13 (inactive) | 0.0608 (inactive) | 0.358 | 2.04 | 0.361 | 0.0731 | -0.187 | -1.2 (inactive) | 0.968 | -0.643 (inactive) | -0.299 (inactive) | -0.722 (inactive) | -1.19 (inactive) | 0.393 | 0.0603 (inactive) | 0.212 (inactive) | 2
7 | COCCCNC(=O)[C@@]1(Cc2ccccc2I)c2ccccc2C(=O)N(Cc2ccccc2Cl)[C@H]1c1ccc(CO)cc1 | -0.193 | -4.15 (inactive) | -1.72 (inactive) | -0.529 (inactive) | -0.656 (inactive) | 1.46 | -0.0538 | -0.0444 | -0.078 | 0.191 | 0.437 (inactive) | -0.0346 | 5.51 (inactive) | 0.303 (inactive) | 0.65 (inactive) | 0.13 (inactive) | 0.984 | 0.374 (inactive) | -0.881 (inactive) | -2.14
